This note sets out measurements from PubChem BioAssay AID488969 (Vanderbilt High Throughput Screening Facility, 2010).

The full ranking holds about 110,000 compounds; the median of “z-score” is about -0.1, and the highest 2% start at about 2. Many of the other results were omitted from the sample, so the highest values are more common in it than they were. Active and inactive are the calls of the source.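 How the source made its calls: active means z-score in the third read window above 3 or below -3; inactive means the rest.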

Metabotropic glutamate receptor 8 (Rattus norvegicus), sequence (P70579 whole entry, looked up): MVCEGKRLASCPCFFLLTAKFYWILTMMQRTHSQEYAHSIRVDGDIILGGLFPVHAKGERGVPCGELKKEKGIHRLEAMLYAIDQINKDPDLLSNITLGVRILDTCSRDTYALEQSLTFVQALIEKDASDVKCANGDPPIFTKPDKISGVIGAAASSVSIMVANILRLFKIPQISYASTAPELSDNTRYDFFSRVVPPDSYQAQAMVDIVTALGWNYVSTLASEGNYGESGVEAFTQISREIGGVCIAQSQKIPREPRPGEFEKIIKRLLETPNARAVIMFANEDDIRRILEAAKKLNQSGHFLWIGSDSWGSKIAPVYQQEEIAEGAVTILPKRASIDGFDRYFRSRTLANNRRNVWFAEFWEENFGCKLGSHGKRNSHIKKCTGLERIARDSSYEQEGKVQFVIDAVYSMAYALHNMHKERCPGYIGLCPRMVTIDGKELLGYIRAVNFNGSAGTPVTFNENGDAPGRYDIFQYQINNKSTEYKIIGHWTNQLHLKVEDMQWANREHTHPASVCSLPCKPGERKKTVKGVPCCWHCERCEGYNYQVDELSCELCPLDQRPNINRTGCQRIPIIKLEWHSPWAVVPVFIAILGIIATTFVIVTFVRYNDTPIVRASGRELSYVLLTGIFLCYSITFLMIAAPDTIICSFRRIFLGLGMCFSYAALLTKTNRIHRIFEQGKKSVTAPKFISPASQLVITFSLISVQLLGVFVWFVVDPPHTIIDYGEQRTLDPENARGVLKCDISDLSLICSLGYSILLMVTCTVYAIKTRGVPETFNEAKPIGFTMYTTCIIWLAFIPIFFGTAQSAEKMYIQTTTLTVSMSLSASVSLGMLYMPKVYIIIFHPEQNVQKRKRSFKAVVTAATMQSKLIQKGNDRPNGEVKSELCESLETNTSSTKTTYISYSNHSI

This assay has as its target Metabotropic glutamate receptor 8 (Rattus norvegicus) (UniProt P70579). Nature of the assay: rat mGluR8 modulators via GIRK flux, primary screen, cell-based, thallium flux, HTS (AID 488969). To be noted: HEK293 rat mGluR8, GIRK (G protein-gated inwardly rectifying potassium channel) thallium flux, FluoZin2; at 10 µM; stronger effect = higher value; submaximal glutamate (EC20) added with thallium.
Compound `Nc1nnc(-c2ccccc2)s1` came in with a z-score of -0.337.

In turn, `COc1ccc(CCN2C(=O)C(Oc3ccccc3)C2c2ccc3c(c2)OCO3)cc1` (configuration not stated) yielded a z-score of -0.146. For `c1ccc2c(Nc3nnc(-c4ccncc4)s3)cccc2c1` the value was 4.07 (active); for `CCN(CC)CC(=O)NC12CC3CC(CC(C3)C1)C2`, 2.42. For `Cc1cccc(NC(=S)N/N=C2/CCCCc3ccccc32)c1` the value was 0.797; for `COc1ccc(-c2cc(-c3ccc(F)cc3)nc(N3CCN(C)CC3)n2)cc1`, 0.083. Compound `CCOC(=O)Cc1csc(NC(=O)c2ccc(Br)o2)n1` yielded a z-score of 0.017. For `CC(C)(C)NS(=O)(=O)c1ccc(CCC(=O)Nc2cc(Cl)ccc2Oc2ccccc2)cc1` the value was 0.0264; for `O=C(O)c1cc2c(ccc3ccccc32)[nH]1`, -0.467.

With `C=CCN(CC=C)C(=S)NC(=O)c1ccc([N+](=O)[O-])cc1`, the z-score is 4.84 (active).

For `COc1ccc(C)cc1NC(=O)NCCC1=CCCCC1`, the z-score was 10.6 (active). Turning to `Cc1cc(NC(c2cccnc2)c2ccc3cccnc3c2O)no1` (configuration not stated), the z-score was -0.344. To `CC(=O)N(Cc1ccc(F)cc1)C1=C(NCc2ccccc2)C(=O)c2ccccc2C1=O` belongs 2.03; to `CC1(C)Cc2nc3sc4c(OCc5ccccc5)ncnc4c3cc2CO1`, -0.0531; to `CCOC(=O)c1sc(NC(=S)NC(=O)c2ccccc2Cl)c(C(=O)OCC)c1C`, 0.214.

The compound `CCc1ccc(NC(=O)c2cnc3n(c2=O)CCS3)cc1` showed a z-score of 2.53. For the compound `Cc1[nH]n2c(=O)cc(-c3ccc([N+](=O)[O-])cc3)nc2c1-c1ccccc1`, the z-score is -1.93. `Cc1ccc(C(=O)NC(=S)Nc2ccccc2C(F)(F)F)cc1C`: the z-score was 5.48 (active). For `O=S(=O)(NCCOc1cccc2cccnc12)c1ccc(F)cc1` the value was -0.153. Turning to `O=C(Nc1ccccc1C(=O)NCc1ccccc1)c1ccccc1`, the z-score is -0.543. `COc1ccc(N2CCSC2C(=O)NN)cc1` (configuration not stated) displayed a z-score of 2.09. To `COc1ccc(NC(=O)CN2C(=O)C(C)Oc3ccccc32)cc1` (configuration not stated) belongs -0.12; to `O=C(NC(=S)NNC(=O)c1ccccc1O)c1ccco1`, 0.576; to `Cc1nc(NCCc2ccc(S(N)(=O)=O)cc2)c2c3c(sc2n1)CCC3`, -0.34.

The compound `COCCNC(=O)c1ccc(-n2c(SCc3cc(F)ccc3F)nc3ccccc3c2=O)cc1` had a z-score of -0.0902. On to `Clc1ccccc1CSc1nnc(-c2ccccn2)n1Cc1ccco1`, for which the z-score is 0.314. For `CCC(=O)NC(=S)Nc1ccccc1C(=O)OC` the value was -0.308; for `CCOc1ccc(C(=O)CN2CCN(S(=O)(=O)c3ccc(Br)cc3)CC2)cc1`, 4.08 (active). For `CC(C)CCNC(=O)c1ccc(CSCc2cccc(F)c2)o1`, the z-score was -3.86 (active). To `CCN(CC)CCCNC(=O)c1cc(-c2ccc(O)cc2)on1` belongs 0.686; to `COC(=O)c1ccc(/C=N/NC(=O)CC(=O)NCC(C)C)cc1`, -0.0626.

Regarding `C/C(CC(=O)NC(C)C)=N\NC(=O)COc1cc(C)c(Br)cc1Br`, the z-score was 6.24 (active). For `COc1cccc(C(=O)N2N=C(c3cccc(OC)c3)CC2(O)C(F)(F)F)c1` (configuration not stated) the value was 0.00352; for `CCOC(=O)C1CCCN(C(=O)CN2C(=O)COc3ccc(C(C)(C)C)cc32)C1` (configuration not stated), -1.06.

Compound `CCn1c(-c2cc(-c3ccccc3OC)nc3ccccc23)n[nH]c1=S` had a z-score of 0.152. For `Cc1cc(C(=O)Nc2sc3c(c2C#N)CCC3)no1`, the z-score is -0.0664. `O=C(O)c1ccc(-c2nc(-c3ccccc3)c(-c3ccccc3)[nH]2)cc1` returned a z-score of -1.56. For `Cc1ccc(C(=O)NCCNc2ccc(Cl)cc2[N+](=O)[O-])o1` the value was -0.083; for `Cc1cc(C(=O)COC(=O)Cc2n[nH]c(=O)c3ccccc23)c(C)n1-c1cccc(C(F)(F)F)c1`, -1.01.

With `CCCCn1c(SCC(=O)NCc2ccco2)nc2ccccc2c1=O`, the z-score is 6.36 (active).

Regarding `O=C(CCC(=O)OCC(=O)c1cccc([N+](=O)[O-])c1)Nc1ccccc1Cl`, the z-score is 0.0825.

`Cn1c(=O)c2c(nc(NCc3ccc4c(c3)OCO4)n2Cc2ccccc2)n(C)c1=O`: the z-score is -1.09. Regarding `C=CCn1c(COc2ccc(Cl)cc2)nnc1SCC(=O)N1CC(=O)Nc2ccccc21`, the z-score was -0.735. To `Cc1cccc2cc(CN(Cc3cccs3)C(=S)NCC3CCCO3)c(=O)[nH]c12` (configuration not stated) belongs -0.229. On to `NC(=O)c1ccc(NC(=O)COC(=O)CC(NC(=O)c2ccccc2Cl)c2ccccc2)cc1` (configuration not stated), for which the z-score amounted to 1.26. For `O=C(c1ccc(CS(=O)(=O)c2ccccc2)o1)N1CCN(c2ncccn2)CC1` the value was -0.184. On to `CCc1cc(-c2n[nH]c(=S)n2C(C)c2ccccc2)cs1` (configuration not stated), for which the z-score turned out to be 2.55. `COC(=O)c1ccc(/C=N/N2CCN(Cc3ccc(C)cc3C)CC2)cc1`: the z-score turned out to be 2.42. For `Cc1ccc(C(=O)OCC(=O)Nc2sc3c(c2C#N)CCC3)cc1` the value was -0.0585. `O=c1cc(NCc2ccco2)c2ccccc2o1` gave a z-score of -0.304.

For `Cc1cccc(C(=O)NNC(=O)c2ccc(-c3ccccc3)cc2)c1`, the z-score was 0.252. To `CCn1c(O)c(N=NC2=NC(=O)CS2)c2cc(C)ccc21` belongs 2.24; to `COc1cccc(OCC(O)CN2C(C)CCCC2C)c1` (configuration not stated), 0.438.

Compound `CC1(C)CC(=O)C2=C(C1)N(Cc1ccco1)C(=O)C2(NC(=O)c1ccc(Cl)cc1Cl)C(F)(F)F` (configuration not stated) returned a z-score of -0.289. `Cc1ccc(CNC(=O)C(Cc2ccccc2)NS(=O)(=O)c2cccs2)cc1` (configuration not stated) displayed a z-score of -0.105. Turning to `CCNC(=O)C1CC(=O)N(CC)C(=Nc2cc(Cl)c(O)c(Cl)c2)S1` (configuration not stated), the z-score is 0.28. To `CN=c1scc(C)n1/N=C/c1ccc(O)c(O)c1O` belongs -0.648; to `c1coc(-c2nnc(NC3=NCCC3)o2)c1`, 1.08.

In the case of `Cc1ccc(S(=O)(=O)c2ccc(C)cc2)cc1`, the z-score came out at -0.487. With `O=c1[nH][nH]c(-c2ccccc2)c1C=Nc1ccccc1`, the z-score is -0.278. `COC(=O)C1=C(C)N(C)C(=O)/C1=C\c1ccco1` yielded a z-score of -0.144.

The compound `CN(C)c1ccnc(NCc2ccccc2)c1C#N` gave a z-score of -0.278. In turn, `Cc1ccc(OCCCCn2cnc3ccccc32)c(C)c1` displayed a z-score of -0.0373. As to `CC1SCC(=O)N(CC(=O)NCc2ccccc2)C1=O` (configuration not stated), the z-score was -0.233.

Take `Nc1sccc1C(=O)c1ccc(Cl)cc1`: the z-score is -0.434. The compound `Cc1cc(C)n(-c2cc(N3CCN(S(=O)(=O)c4ccc5ccccc5c4)CC3)ccc2[N+](=O)[O-])n1` yielded a z-score of -0.296. To `CCc1ccc2nc(N3C(=O)C(O)=C(C(=O)c4ccco4)C3c3cccs3)sc2c1` (configuration not stated) belongs -1.1; to `N#Cc1c(N)nc2c(c1-c1ccncc1)CCCC2`, -0.232. Consider `CCOC(=O)c1sc(C)c(C(=O)NCC(C)(C)CN(C)C)c1N`, for which the z-score was 0.753. `COCCN(C(=O)Cc1cccs1)C(C(=O)NCc1ccc(OC)cc1)c1ccc(OC)cc1` (configuration not stated) yielded a z-score of -0.202. For `CCCN1C/C(=C/c2ccc3c(c2)OCO3)C(=O)/C(=C/c2ccc3c(c2)OCO3)C1` the value was -0.565; for `Cc1ccc(C)c(NC(=S)NNC(=O)c2ccco2)c1`, -0.0706.
